About 2,000 (0.91%) of roughly 220,000 compounds were called active. Roughly 2% stayed inconclusive and do not appear here. Rule as the data show it: inconclusive = inhibition above about 80% without an active follow-up result; inactive = below that; test concentration not stated here. The list is a sample of the results. Entries with a potency or affinity are not part of this list.
assay: M. tuberculosis H37Rv growth inhibitors, H37Rv strain (AID 1626); settings: stronger effect = higher value, concentration not given here;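 also: bacteria incubated seven days before Alamar blue readout; 0% = bacteria only wells and 100% = bacteria with antibiotic wells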

Row | Compound | inhibition
1 | O=C(C[n+]1cc(-c2ccc(Cl)c(Cl)c2)n2c1CCC2)OCc1ccccc1 | 4.51% (inactive)
2 | O=C(C[n+]1cc(-c2ccc(Cl)c(Cl)c2)n2c1CCC2)c1cccs1 | 3.68% (inactive)
3 | CCOCCCNCc1ccc(OC)cc1 | -2.12% (inactive)
4 | N#Cc1nc(-c2ccccc2F)oc1NCCc1ccccn1 | 4.27% (inactive)
5 | Cc1cc(C)cc(NC(=O)Nc2ccc3c(c2)N(C)C(=O)CS3)c1 | 1.91% (inactive)
6 | CCC1CCC/C1=N\NC(=O)c1cc(C)[nH]n1 (stereo not given) | -7.04% (inactive)
7 | NNC(=O)COc1ccccc1[N+](=O)[O-] | -1.65% (inactive)
8 | CC(C)(C)C(=O)COc1ccccc1[N+](=O)[O-] | 0.09% (inactive)
9 | CC(C)(Oc1ccc(Cl)cc1)C(=O)N/N=C/c1cn[nH]c1-c1ccccc1 | -0.17% (inactive)
10 | CC1CCC2(CC1)OCC1(CCC3(COC4(CCC(C)CC4)OC3)C1=O)CO2 (stereo not given) | -1.15% (inactive)
11 | CCCCOc1ccc(C(=O)NCC(=O)NCC(=O)OCC)cc1 | 5.43% (inactive)
12 | CCOC(=O)CNC(=O)CNC(=O)c1ccc(OC)cc1 | -5.13% (inactive)
13 | Cc1ccc(S(=O)(=O)N(C)C)cc1-n1c(SCC(=O)Nc2ccccc2)nc2ccccc2c1=O | 1.63% (inactive)
14 | Cc1nnc(Sc2cc(NCCO)c([N+](=O)[O-])c3nonc23)s1 | -7.45% (inactive)
15 | Cc1nnc(Sc2cc(NCCCO)c([N+](=O)[O-])c3nonc23)s1 | -2.43% (inactive)
16 | CCOC(=O)N1CCN(c2cc(NCCO)c([N+](=O)[O-])c3nonc23)CC1 | -2.1% (inactive)
17 | Cn1ccnc1Sc1cc(NCCCO)c([N+](=O)[O-])c2nonc12 | 2.79% (inactive)
18 | COC(=O)CNC(=O)COC(=O)/C=C/c1ccccc1[N+](=O)[O-] | 3.19% (inactive)
19 | Cc1ccc(S(=O)(=O)NCCc2nnc3ccc(NCCCOC(C)C)nn23)cc1 | 0.94% (inactive)
20 | CC1(c2ccc([N+](=O)[O-])cc2)CC(C)(C)N(C(=O)c2ccccc2)c2ccccc21 (stereo not given) | 6.73% (inactive)
21 | CC1(c2cc([N+](=O)[O-])cc([N+](=O)[O-])c2)CC(C)(C)N(C(=O)c2ccccc2)c2ccccc21 (stereo not given) | 2.82% (inactive)
22 | CC(=O)C1=C(O)C(=O)N(Cc2ccco2)C1c1ccc2c(c1)OCO2 (stereo not given) | -9.04% (inactive)
23 | CC(C)NC(=O)C(=O)NCCc1ccc(Cl)cc1 | -1.47% (inactive)
24 | CCOC(=O)c1c(C)[nH]c(NC(=O)Nc2c(C)n(C)n(-c3ccccc3)c2=O)c1C | -2.03% (inactive)
25 | COc1ccc(O)c2c(=O)c3c(OC)cc4c(c3oc12)C1C=COC1O4 (stereo not given) | -3.61% (inactive)

Row | Compound | inhibition
26 | CSc1ccccc1C(=O)C1CCCN(Cc2cnn(-c3ccccc3)c2)C1 (stereo not given) | 0.775% (inactive)
27 | Cn1cc(CN2CCCC(C(=O)c3ccc(-c4ccccc4)cc3)C2)cn1 (stereo not given) | -1.15% (inactive)
28 | Cc1ccc(NC(=O)/C=C\C(=O)NCC(=O)O)cc1 | -2.38% (inactive)
29 | COC(=O)C1=C(C(=O)OC)[C@@H]2Nc3ccccc3[C@@]23C[C@@H](C(=O)OC)N(C(=O)c2ccco2)C3=N1 | -1.72% (inactive)
30 | O=C(NCc1ccco1)c1cc([N+](=O)[O-])ccc1Cl | -6.78% (inactive)
31 | O=C(NCc1cn(-c2ccccc2)nc1-c1ccccc1)c1ccc([N+](=O)[O-])cc1 | -4% (inactive)
32 | Cc1ccc(C(=O)NCc2ccco2)cc1[N+](=O)[O-] | 0.79% (inactive)
33 | O=C(NCc1cn(-c2ccccc2)nc1-c1ccccc1)c1cccc([N+](=O)[O-])c1 | 10.1% (inactive)
34 | CCOc1ccc(-c2cnc(N)n2C)cc1 | 5.53% (inactive)
35 | Cc1ccc(CSCCNC(=O)CN(c2cccc([N+](=O)[O-])c2)S(C)(=O)=O)cc1 | 0.16% (inactive)
36 | Cc1noc(C)c1COC(=O)C1(c2cccc(F)c2)CCCC1 | 5.81% (inactive)
37 | CCOC(=O)CC(=O)CSc1ncnc2c1nnn2-c1ccc(OC)cc1 | 0.52% (inactive)
38 | COC(=O)c1cccc(COC(=O)c2cccnc2SC)c1 | 5.06% (inactive)
39 | Cc1nn(C)c2ncc(C(N)=O)c(Oc3ccc(Cl)cc3)c12 | -11.3% (inactive)
40 | Cc1nc(-c2ccc(Cl)cc2)sc1C1(C)CC(c2cccc([N+](=O)[O-])c2)=NO1 (stereo not given) | -8.66% (inactive)
41 | Cc1ccccc1CN(c1ccc(C(=O)NCc2cccnc2)cc1)S(C)(=O)=O | -13.5% (inactive)
42 | Cc1ccc(SCC(=O)Nc2ccc(S(=O)(=O)Nc3nccs3)cc2)cc1 | 13.6% (inactive)
43 | Fc1ccc(-n2cc(-c3ccccc3)c3c(NN4CCOCC4)ncnc32)cc1 | -8.02% (inactive)
44 | c1ccc(-c2cn(-c3ccccc3)c3ncnc(NCCCN4CCOCC4)c23)cc1 | 1.78% (inactive)
45 | CCN=C(N/N=C/c1ccc([N+](=O)[O-])cc1)SC | -6.2% (inactive)
46 | O=C(CNc1ccccc1C(=O)O)c1ccccc1 | -10.8% (inactive)
47 | Cc1ccc(NC(=O)C/C(N)=N/O)cc1C | 72.6% (inactive)
48 | Cc1ccc(S(=O)(=O)N(C)Cc2ccc(C(=O)NN=C3C4CC5CC(C4)CC3C5)cc2)cc1 | -4.86% (inactive)
49 | Nc1cc(N)cc(-c2nc3ccccc3o2)c1 | 53% (inactive)
50 | Nc1nc(-c2cc3ccccc3o2)cs1 | 3.5% (inactive)

Row | Compound | inhibition
51 | CNc1ccccc1C(C)(C)c1cc(-c2cccc(OC)c2)no1 | 3.34% (inactive)
52 | Cn1/c(=N\NC(=O)C2CCCCC2)sc2ccccc21 | 4.34% (inactive)
53 | CCOC(=O)c1c(C)n(C)c2ccc(OC(C)=O)cc12 | -1.73% (inactive)
54 | CCOC(=O)c1c(C)n(C)c2ccc(OCC(N)=O)cc12 | 0.2% (inactive)
55 | Cc1nn(C)c(C(=O)N/N=C/c2ccccc2)c1[N+](=O)[O-] | -7.25% (inactive)
56 | COc1ccc(-n2c(SC3CCOC3=O)nc3ccccc3c2=O)cc1Cl (stereo not given) | 5.75% (inactive)
57 | CN1CCN(c2ccc(NC(=O)COc3ccccc3Cl)cc2)CC1 | 6.62% (inactive)
58 | COc1cccc(C(C(=O)NC2CCCC2)N(Cc2ccccc2OC)C(=O)c2ccco2)c1 (stereo not given) | 2.53% (inactive)
59 | COc1ccc(Nc2oc(COc3ccc(OC)cc3)nc2C#N)cc1 | -0.92% (inactive)
60 | COc1ccccc1/C=C/C(=O)NCc1ccccn1 | -4.28% (inactive)
61 | COc1ccccc1/C=C/C(C)=O | -0.82% (inactive)
62 | Cc1ccc2cccc(OC(=O)/C=C\c3ccccc3)c2n1 | -1.17% (inactive)
63 | CN(C(=O)Oc1cccc2cccnc12)c1ccccc1 | 1.95% (inactive)
64 | CCCNS(=O)(=O)c1ccc(NC(=O)Cc2cccs2)cc1 | 5.56% (inactive)
65 | C/C=C/c1ccc(OCCCCOc2ccccc2C(C)=O)c(OC)c1 | 6.35% (inactive)
66 | Brc1cccc(OCCOCCn2ccnc2)c1 | 4.09% (inactive)
67 | O=C(NCCN1CCc2ccccc2C1)C1CCN(S(=O)(=O)N2CCC3(CC2)OCCO3)CC1 | -3% (inactive)
68 | O=C(NCc1ccco1)c1ccccc1Br | -5.82% (inactive)
69 | O=C(NCc1ccco1)c1ccccc1-c1ccccc1 | -5.77% (inactive)
70 | O=c1ccnc(SCc2ccccc2Cl)[nH]1 | 3.49% (inactive)
71 | CCc1cccc2c1NC(=O)[C@]21[C@@H]2C(=O)N(Cc3ccccc3)C(=O)[C@@H]2[C@@H]2CCCN21 | -9.59% (inactive)
72 | CCc1ccc2c(c1)[C@]1(C(=O)N2)[C@@H]2C(=O)N(Cc3ccccc3)C(=O)[C@@H]2[C@@H]2CCCN21 | 3.94% (inactive)
73 | CN(C)c1ccccc1C(=O)N1CCCC(C(=O)c2ccc3ccccc3c2)C1 (stereo not given) | -4.94% (inactive)
74 | Cc1cccc2c1NC(=O)C21N2CCCC2C(C(=O)c2ccc3ccccc3c2)C12C(=O)Nc1ccccc12 (stereo not given) | 21.8% (inactive)
75 | CC(C)c1cc(C(=O)N2CCCC(C(=O)c3ccc4ccccc4c3)C2)on1 (stereo not given) | 5.22% (inactive)

Row | Compound | inhibition
76 | CCn1nc(C)cc1C(=O)N1CCCC(C(=O)c2ccc3ccccc3c2)C1 (stereo not given) | 5.72% (inactive)
77 | Nc1nc(N2CCN(C(=O)c3ccco3)CC2)nc2ccc(Br)cc12 | 10.2% (inactive)
78 | Nc1c(Cl)ncnc1N1CCCC1 | -5.84% (inactive)
79 | CCCCOCCCNS(=O)(=O)c1ccccc1 | -3.58% (inactive)
80 | Cc1cc(Nc2cccc([N+](=O)[O-])c2)c2cccc(C)c2n1 | -6.77% (inactive)
81 | Cc1ccccc1C(=O)NNC1CC(=O)N(c2ccc3c(c2)OCCO3)C1=O (stereo not given) | -10.4% (inactive)
82 | O=C(COC(=O)c1ccc(O)cc1)Nc1cc(C(F)(F)F)ccc1Cl | 0.39% (inactive)
83 | CCS(=O)(=O)CCSc1nc2ccccc2o1 | 3.19% (inactive)
84 | c1ccc2oc(CCc3nc4ccccc4o3)nc2c1 | 0.98% (inactive)
85 | CCC(=O)c1ccc(OCCn2cnc3ccccc32)cc1 | 9.27% (inactive)
86 | COc1ccc(NC(=O)c2ccco2)c(OC)c1 | -9.54% (inactive)
87 | COc1cc(NC(=O)c2ccco2)c(OC)cc1NC(=O)c1cc(OC)c(OC)c(OC)c1 | 3.83% (inactive)
88 | Cc1ccc(-c2nnn(CC(=O)N(CC(=O)NC3CCCCC3)c3ccc(F)c(Cl)c3)n2)o1 | 1.56% (inactive)
89 | O=C(Nc1ccccc1)N(Cc1ccc2c(c1)OCO2)Cc1nc2ccccc2c(=O)[nH]1 | 9.11% (inactive)
90 | CCOC(=O)C1(CCc2ccccc2)CCN(Cc2nccn2CC)CC1 | 4.84% (inactive)
91 | CCOC(=O)C1(CCc2ccccc2)CCN(Cc2ccc(O)cc2)CC1 | 1.73% (inactive)
92 | Cn1cnnc1SCNC(=O)C(F)(F)F | -14.5% (inactive)
93 | CC(=O)Oc1ccc2c(=O)c(-c3ccccc3)coc2c1 | 71.2% (inactive)
94 | COc1ccccc1-c1coc2cc(OC(=O)/C=C/c3ccccc3)ccc2c1=O | 12.4% (inactive)
95 | Cc1oc2cc(OC(C)C(=O)O)ccc2c(=O)c1Oc1ccccc1 (stereo not given) | -9.62% (inactive)
96 | CCOC(=O)c1oc2cc(OC(C)=O)ccc2c(=O)c1-c1ccc(OC)c(OC)c1 | -4.14% (inactive)
97 | COc1ccccc1-c1coc2cc(OC(=O)N3CCOCC3)ccc2c1=O | 0.83% (inactive)
98 | Cc1oc2cc(OCC(=O)O)ccc2c(=O)c1Oc1ccccc1 | -10.7% (inactive)
99 | CCN(CC)C(=O)Oc1ccc2c(=O)c(-c3ccccc3)coc2c1 | 8.19% (inactive)
100 | CCOC(=O)c1oc2cc(OCC(N)=O)ccc2c(=O)c1-c1ccc(OC)c(OC)c1 | -2.49% (inactive)

Source: PubChem BioAssay AID1626 (SRMLSC, 2009)
